# In PubChem BioAssay AID743365 (National Center for Advancing Translational Sciences (NCATS), 2014):
# Square brackets hold non-standard residues; d marks the D form. Peptide text beside a SMILES is read from it. Orn = NCCC[C@H](N)C(=O)O
# Assay: qHTS profiling of inhibitors of Plasmodium falciparum (DD2) proliferation (acoustic dispense)
# Settings: P. falciparum Dd2 in erythrocytes, SYBR Green DNA, 72 h; at 49.8 µM (top of the series) unless noted
# Description: Plasmodium falciparum is a virulent malarial parasite that kills 1-2 million people worldwide each year. Transmitted by mosquitoes, the sporozoite form of the parasite enters the blood stream to infect hepatocytes, where they become merozoites that infect red blood cells (erythrocytes). Within erythrocytes, merozoites begin a […] cycle of growth and division, after which the parasite is released to infect new red blood cells. Gametocytes, which form within erythrocytes as well, circulate in the bloodstream and are ingested by the mosquito, thereby completing the life cycle. To profile malarial isolates for differential chemical responses and to identify inhibitors of malarial growth, an assay that measures P. falciparum growth and replication within erythrocytes was employed. This assay uses a DNA binding fluorescent dye (SYBR Green) to detect parasite DNA following cell lysis. Because mature erythrocytes lack DNA, only Plasmodium-derived DNA is detected.
# The SYBR Green viability assay was adapted from a method described previously (Plouffe et al., 2008). For screening 3 ul culture medium was dispensed into 1536 well black clear bottom plates (Aurora Biotechnologies) using a Multidrop Combi (Thermo Fisher Scientific Inc.), 23 nL of compounds in DMSO were added by an acoustic dispenser (EDC Biosystems), and 5 ul of erythrocytes infected with P. falciparum (0.3% parasitemia, 2.5% hematocrit final concentration) were added. The plates were incubated at 37 C in a humidified incubator in 5% CO2 for 72 h, and 2 ul lysis buffer (20 mM Tris HCl, 10 mM EDTA, 0.16% saponin, 1.6% triton X, 10X SYBR Green I supplied as 10,000X […] by Invitrogen) was added to each well. The plates were mixed for 25 sec with gentle shaking and incubated overnight at room temperature in the dark. The following morning, fluorescence intensity at 485(14) nm excitation and 535(25) nm emission wavelengths was measured on an EnVision (Perkin Elmer) plate reader. Plate reads were normalized relative to the control inhibitor (0.29 uM artemisinin) and vehicle (DMSO) wells present on each plate and then corrected by an algorithm using vehicle-only control plates at the beginning and end of the compound plate stack.
row,Structure (SMILES),"parasite growth, lower = inhibition"
1,CCN(CC)CCCC(C)Nc1ccnc2cc(Cl)ccc12 (stereo not given),-0.356%
2,CC[C@H]1CN2CCc3cc(OC)c(OC)cc3[C@H]2C[C@@H]1C[C@@H]1NCCc2cc(OC)c(OC)cc21,0.111%
3,CO[C@H]1C=CO[C@@]2(C)Oc3c(C)c(O)c4c(O)c(c(C=NN5CCN(C)CC5)c(O)c4c3C2=O)NC(=O)C(C)=CC=C[C@H](C)[C@H](O)[C@@H](C)[C@@H](O)[C@@H](C)[C@H](OC(C)=O)[C@H]1C,-0.189% [at 16.5 µM]
4,C=CCn1c(=O)c2cnc(Nc3ccc(N4CCN(C)CC4)cc3)nc2n1-c1cccc(C(C)(C)O)n1,-0.0983%
5,CCC(=O)N1CCN(c2ccc(-n3c(=O)ccc4cnc5ccc(-c6cnc7ccccc7c6)cc5c43)cc2C(F)(F)F)CC1,3.68%
6,COC(=O)c1ccc2c(C(=Nc3ccc(N(C)C(=O)CN4CCN(C)CC4)cc3)c3ccccc3)c(O)[nH]c2c1,14.8%
7,C=C[C@@H]1CN2CCC1C[C@@H]2C(O)c1ccnc2ccc(OC)cc12 (stereo not given in full),1.83%
8,Cn1c2ccccc2c2c3c(c4c5ccccc5n(CCC#N)c4c21)CNC3=O,70.2%
9,O=C(Nc1cn[nH]c1-c1nc2ccc(CN3CCOCC3)cc2[nH]1)NC1CC1,0.452%
10,COc1cc(NC(C)CCCN)c2ncccc2c1 (stereo not given),-0.0889%
11,CCN(CC)Cc1cc(Nc2ccnc3cc(Cl)ccc23)ccc1O,0.736% [at 23.2 µM]
12,CC(C)C[C@@H]1NC(=O)[C@H](CCCN)NC(=O)[C@H](C(C)C)NC(=O)[C@@H]2CCCN2C(=O)[C@@H](Cc2ccccc2)NC(=O)[C@H](CC(C)C)NC(=O)[C@H](CCCN)NC(=O)[C@H](C(C)C)NC(=O)[C@@H]2CCCN2C(=O)[C@@H](Cc2ccccc2)NC1=O (cyclo(V[Orn]L[dF]PV[Orn]L[dF]P)),0.52%
13,CCc1nc(N)nc(N)c1-c1ccc(Cl)cc1,79.6%
14,CN(C)c1ccc(C(=C2C=CC(=[N+](C)C)C=C2)c2ccc(N(C)C)cc2)cc1,96.3%
15,CCCC[C@@H]1C[C@@H](C(=O)NC([C@H](C)Cl)[C@H]2O[C@H](S)[C@H](O)[C@@H](O)[C@@H]2O)N(C)C1 (stereo not given in full),20.5%
16,C[C@@H](Oc1ccc2[nH]nc(C=Cc3cnn(CCO)c3)c2c1)c1c(Cl)cncc1Cl,1.14%
17,Nc1cccc(-c2csc(NC(=O)CCCCCCC(=O)NO)n2)c1,-0.461%
18,C[C@H]1[C@@H](OC(=O)CCC(=O)O)O[C@@H]2O[C@@]3(C)CC[C@@H]4[C@H](C)CC[C@@H]1[C@@]24OO3,-0.775%
19,CC(C=CC(=O)NO)=C[C@@H](C)C(=O)c1ccc(N(C)C)cc1,-0.545%
20,CN[C@@H](C)C(=O)N[C@H]1CCCC[C@H]2CC[C@@H](C(=O)N[C@@H](c3ccccc3)c3cn(CCCCc4ccc(CCCCn5cc([C@@H](NC(=O)[C@@H]6CC[C@@H]7CCCC[C@H](NC(=O)[C@H](C)NC)C(=O)N76)c6ccccc6)nn5)cc4)nn3)N2C1=O,0.728%

row,Structure (SMILES),"parasite growth, lower = inhibition"
1,Nc1ccc(-c2ccc3ncc4ccc(=O)n(-c5cccc(C(F)(F)F)c5)c4c3c2)cn1,-0.538%
2,O=C(Nc1ccc([N+](=O)[O-])cc1Cl)c1cc(Cl)ccc1O,87.9%
3,Cn1cc(CNCC2CCN(c3ncc(C(=O)NO)cn3)CC2)c2ccccc21,0.158%
4,C1CCC(C(CC2CCCCN2)C2CCCCC2)CC1 (stereo not given),0.0319%
5,CS(=O)(=O)CCNCc1ccc(-c2ccc3ncnc(Nc4ccc(OCc5cccc(F)c5)c(Cl)c4)c3c2)o1,5.58%
6,Cn1cc(C2=C(c3c4n(c5ccccc35)CCC(CN)C4)C(=O)NC2=O)c2ccccc21 (stereo not given),2.27%
7,CCc1cc(Nc2nccc(-c3c(-c4ccc(OC)c(C(=O)Nc5c(F)cccc5F)c4)nc4ccccn34)n2)c(OC)cc1N1CCC(N2CCN(S(C)(=O)=O)CC2)CC1,-0.192%
8,CO[C@H]1C=CC=C(C)C(=O)NC2=CC(=O)C(NCCN(C)C)=C(C[C@@H](C)C[C@H](OC)[C@@H](O)[C@@H](C)C=C(C)[C@@H]1OC(N)=O)C2=O,-1.01%
9,CC(C)Oc1cc(Nc2nc(N[C@@H](C)c3ccc(F)cn3)ncc2Cl)[nH]n1,3.28%
10,CC(C)[C@H](C(=O)Nc1ccc(C(=O)NO)cc1)c1ccccc1,0.408%
11,CN(C)c1ccc2nc3ccc(=[N+](C)C)cc-3sc2c1,11.8%
12,CCCCCCOC(=O)C1(O)CC2OC1(C)n1c3ccccc3c3c4c(c5c6ccccc6n2c5c31)C(=O)NC4 (stereo not given),89.2% [at 1.88 µM]
13,CC[C@]1(O)C[C@H]2CN(CCC3=c4ccccc4=N[C]3[C@@](C(=O)OC)(c3cc4c(cc3OC)N(C)[C@H]3[C@@](O)(C(N)=O)[C@H](O)[C@]5(CC)C=CCN6CC[C@]43[C@@H]65)C2)C1,3.44%
14,C[C@H](Cn1cnc2c(N)ncnc21)OCP(=O)(O)O,98%
15,CC(C)N=C(N)N=C(N)Nc1ccc(Cl)cc1,-0.338%
16,FC(F)c1nc2ccccc2n1-c1nc(N2CCOCC2)nc(N2CCOCC2)n1,0.937%
17,CSc1cccc(Nc2ncc3cc(-c4c(Cl)cccc4Cl)c(=O)n(C)c3n2)c1,3.85%
18,c1cncc(CN2CCC(n3ncc4c(N5CCOCC5)nc(-c5ccc6[nH]ccc6c5)nc43)CC2)c1,0.462%
19,Clc1ccc2c(N3CCN(CCCN4CCN(c5ccnc6cc(Cl)ccc56)CC4)CC3)ccnc2c1,-0.434% [at 23.2 µM]
20,C[C@@H]1CCC2[C@@H](C)[C@@H](O)O[C@@H]3O[C@@]4(C)CC[C@@H]1[C@@]23OO4 (stereo not given in full),-0.395%
